Molecules are shown by their SMILES. Inconclusive results are not listed. The source made the active and inactive calls. Unless noted, the call rests on the fitted dose curve; in most records, active means well fitted curve in the direction sought with a large enough effect in the repeat runs; inconclusive means weak or mixed curves; inactive means no such curve, though single readings can be large; an effect the other way counts as inactive or inconclusive.

This is an account of results in PubChem BioAssay (Tox21).

The nature of test [1]: qHTS assay to identify aromatase inhibitors - cell viability counter screen (AID 743084).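 Further: cells stimulated with testosterone during compound exposure; nearly all actives have a fitted effect of over 55% in size.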
The target in test [2] is Aryl hydrocarbon receptor (Homo sapiens) (UniProt P35869). As to the kind of experiment: qHTS assay to identify small molecule that activate the aryl hydrocarbon receptor (AhR) signaling pathway (AID 743085). Further: nearly all actives have a fitted effect of over 15% in size. Further: potency means the concentration at half of the fitted maximal effect.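 On activation: HG2L7.5c1 human HepG2 liver cells with stably integrated DRE-driven firefly reporter; series mostly up to about 70 µM.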 The gist of the method: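 Steps: seed HepG2-AhR-luc cells; allow 5 h at 37C; pin-transfer test compound or vehicle; incubate 24 h at 37C; add viability dye (30 min, 37C) and read fluorescence; add luciferase substrate (30 min, RT) and read luminescence.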
For orientation: In qHTS, concentration-response curves come from the screen itself.

In test [3] the target is Peroxisome proliferator-activated receptor gamma (Homo sapiens) (UniProt P37231). Description: qHTS assay to identify small molecule agonists of the peroxisome proliferator-activated receptor gamma (PPARg) signaling pathway (AID 743094; active means well fitted activation curve with a large enough effect in the signal ratio in the repeat runs, not every such curve was filed as active; the % refers to the signal ratio). The gist of the method: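 Agonist activity was taken from a beta-lactamase reporter (FRET substrate, 1 h at room temperature) in HEK293H cells carrying a PPARg UAS-bla construct. Compounds in DMSO were incubated 17 h at 37C after a 5 h cell pre-incubation.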

Test [4] is described as follows: qHTS assay to identify small molecule antagonists of the peroxisome proliferator-activated receptor gamma (PPARg) signaling pathway - cell viability counter screen (AID 743194). Further: nearly all actives have a fitted effect of over 55% in size. The conditions noted are these: Potency: co-treated with 50 nM rosiglitazone unless noted. Summed up: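 Viability was measured as CellTiter-Glo luminescence in GeneBLAzer PPARg UAS-bla HEK293H cells. These cells had been exposed 17 h at 37 C to compounds together with rosiglitazone at 50 nM final, with the beta-lactamase readout taken in the same wells.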

The nature of test [5]: qHTS assay for small molecule agonists of the antioxidant response element (ARE) signaling pathway - cell viability counter screen (AID 743203; calls by dose curve; further: nearly all actives have a fitted effect of over 55% in size). Summed up:
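Viability counter screen: CellTiter-Glo luminescence, read after 30 min at room temperature, in ARE-bla HepG2 wells. Compound exposure lasted 16 h at 37C/5% CO2, following a 5 h pre-incubation of the cells after plating.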

Test [6] is described as follows: qHTS assay for small molecule activators of the heat shock response signaling pathway - cell viability counter screen (AID 743209). Further: nearly all actives have a fitted effect of over 50% in size. The gist of the method: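 Cytotoxicity counter screen run in the same wells as the heat-shock bla reporter assay: HeLa HSE-bla cells, 5 h compound exposure at 37 C, viability read by CellTiter-Glo luminescence.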
The nature of test [7]: qHTS assay for small molecule activators of the heat shock response signaling pathway (AID 743210; active means well fitted activation curve with a large enough effect in the signal ratio in the repeat runs, with a control signal flat, not every such curve was filed as active; the % refers to the signal ratio; further: potency means the concentration at half of the fitted maximal effect; on activation: series mostly up to about 63 µM). The gist of the method: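 Compound exposure lasted 5 h at 37 C in HeLa cells carrying a heat-shock-element-driven beta-lactamase reporter. Read-out: fluorescence intensity after 2.5 h room-temperature loading with LiveBLAzer B/G FRET substrate.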
The nature of test [8]: qHTS assay to identify small molecule agonists of the peroxisome proliferator-activated receptor delta (PPARd) signaling pathway - cell viability counter screen (AID 743211). Further: nearly all actives have a fitted effect of over 55% in size. Summed up: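 Viability of GeneBLAzer PPARd UAS-bla HEK293H cells was assessed after 17 h compound incubation at 37C, using CellTiter-Glo reagent added after the reporter read and luminescence recorded 30 min later.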

The nature of test [9]: qHTS assay to identify small molecule antagonists of the peroxisome proliferator-activated receptor delta (PPARd) signaling pathway - cell viability counter screen (AID 743213). Further: nearly all actives have a fitted effect of over 50% in size. Summed up:
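Cytotoxicity counter screen: CellTiter-Glo luminescence read 30 min after addition, in the same wells as the reporter assay. There, PPARd UAS-bla HEK293H cells (3000/well) were treated 17 h at 37 C with compound and 300 nM L165041.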

The target in test [10] is Peroxisome proliferator-activated receptor delta (Homo sapiens) (UniProt Q03181). As to the kind of experiment: qHTS assay to identify small molecule antagonists of the peroxisome proliferator-activated receptor delta (PPARd) signaling pathway (AID 743215; active means well fitted inhibition curve with a large enough effect in the signal ratio in the repeat runs, not every such curve was filed as active; the % refers to the signal ratio;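 further: cells stimulated with agonist L165041 at 300 nM final during compound exposure; series mostly up to about 62 µM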). Summed up: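 Agonist L165041 (300 nM final) added with compound to PPARd-bla HEK293H UAS-bla reporter cells; 17 h incubation at 37 C. Read-out: LiveBLAzer FRET substrate, 2 h at room temperature, fluorescence intensity.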

Test [11] is described as follows: qHTS assay to identify small molecule antagonists of the farnesoid-X-receptor (FXR) signaling pathway - cell viability counter screen (AID 743221; active means well fitted cell-killing curve with a large enough effect in the repeat runs, not every such curve was filed as active; further: nearly all actives have a fitted effect of over 50% in size). Summed up: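 Quantitative HTS of the Tox21 10K library run in parallel with the beta-lactamase reporter read. HEK 293T cells carrying a UAS-driven bla reporter got compound and 50 uM CDCA (final) for 16 h; ATP-based luminescence followed.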

The target of test [12] is Vitamin D3 receptor (Homo sapiens) (UniProt P11473). As to the kind of experiment: qHTS assay to identify small molecule agonists of the vitamin D receptor (VDR) signaling pathway (AID 743222; calls by dose curve). The gist of the method: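 Agonist mode, beta-lactamase reporter: fluorescence from LiveBLAzer B/G FRET substrate (2 h, room temperature) read after 16 h compound treatment at 37 C of VDR-bla cells, which were pre-incubated 4 h after seeding.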

The target is the same in test [13]. As to the kind of experiment: qHTS assay to identify small molecule antagonists of the vitamin D receptor (VDR) signaling pathway (AID 743223; active means well fitted inhibition curve with a large enough effect in the signal ratio in the repeat runs, not every such curve was filed as active; the % refers to the signal ratio). Summed up:
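Fluorescence from LiveBLAzer B/G FRET substrate, read after 2 h at room temperature, reflects beta-lactamase reporter activity in VDR-bla cells treated 16 h at 37C with compounds and agonist 1alpha,25-dihydroxyvitamin D3 (3 nM final).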

Test [14] is described as follows: qHTS assay to identify small molecule agonists of the farnesoid-X-receptor (FXR) signaling pathway - cell viability counter screen (AID 743218). Further: nearly all actives have a fitted effect of over 45% in size. The gist of the method: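 Viability counter screen in the same wells: CellTiter-Glo luminescence, 30 min room-temperature incubation, measured after the beta-lactamase read. Cells were GeneBLAzer FXR-UAS-bla HEK 293T, compound-treated 16 h at 37C.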

Test [15] concerns the target Peroxisome proliferator-activated receptor gamma (Homo sapiens) (UniProt P37231). Description: qHTS assay to identify small molecule antagonists of the peroxisome proliferator-activated receptor gamma (PPARg) signaling pathway (AID 743191; calls by dose curve; further: series mostly up to about 63 µM; nearly all actives have a fitted effect of over 30% in size). The gist of the method:
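Beta-lactamase reporter under UAS control in HEK293H PPARg-bla cells; compound treatment 17 h at 37C. Read-out: fluorescence intensity after 1 h room-temperature incubation with LiveBLAzer B/G FRET substrate.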

In test [16] the target is Peroxisome proliferator-activated receptor delta (Homo sapiens) (UniProt Q03181). As to the kind of experiment: qHTS assay to identify small molecule agonists of the peroxisome proliferator-activated receptor delta (PPARd) signaling pathway (AID 743212; calls by dose curve;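 further: HEK293H cells with PPARd UAS beta-lactamase reporter GeneBLAzer system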). The gist of the method:
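Beta-lactamase reporter readout: a ratiometric FRET signal from the LiveBLAzer substrate after 2 h at room temperature. Compound exposure at 37 °C in PPARδ-bla HEK293H cells driven by an upstream activator sequence.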

The target in test [17] is Bile acid receptor (Homo sapiens) (UniProt Q96RI1). Description: qHTS assay to identify small molecule antagonists of the farnesoid-X-receptor (FXR) signaling pathway (AID 743217; active means well fitted inhibition curve with a large enough effect in the signal ratio in the repeat runs, not every such curve was filed as active; the % refers to the signal ratio). The gist of the method: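 Antagonist mode: chenodeoxycholic acid at 50 uM final stimulates a UAS-driven beta-lactamase reporter in HEK 293T FXR-bla cells during 16 h, 37C compound exposure. Read-out is FRET substrate fluorescence after 2 h at room temperature.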

For test [18] the target is unchanged. As to the kind of experiment: qHTS assay to identify small molecule agonists of the farnesoid-X-receptor (FXR) signaling pathway (AID 743220; active means well fitted activation curve with a large enough effect in the signal ratio in the repeat runs, not every such curve was filed as active; the % refers to the signal ratio). Summed up:
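FXR-UAS-bla HEK 293T cells carrying a UAS-driven beta-lactamase reporter were plated for 5 h at 37C/5% CO2, then exposed to DMSO-dissolved Tox21 10K compounds for 16 h at 37C. A LiveBLAzer B/G FRET substrate was loaded for 2 h at room temperature before fluorescence reading.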

A short description of test [19]: qHTS assay for small molecule agonists of the antioxidant response element (ARE) signaling pathway (AID 743202; active means well fitted activation curve with a large enough effect in the signal ratio in the repeat runs, not every such curve was filed as active; the % refers to the signal ratio). Summed up: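 After 16 hours of compound treatment at 37 C, HepG2 cells with a stably integrated ARE-driven beta-lactamase reporter were loaded 2 hours at room temperature with LiveBLAzer B/G FRET substrate and fluorescence intensity measured.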
Test [20] in a line: qHTS assay to identify small molecule that activate the aryl hydrocarbon receptor (AhR) signaling pathway - cell viability counter screen (AID 743086). Further: series mostly up to about 70 µM; nearly all actives have a fitted effect of over 45% in size. The gist of the method: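 Cytotoxicity counter screen: CellTiter-Fluor signal (30 min, 37 C) in 4000 HepG2 cells/well carrying the DRE-luciferase reporter, following 24 h compound exposure at 37 C.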

Chain of Peroxisome proliferator-activated receptor delta (Homo sapiens) (Q03181 whole entry, looked up): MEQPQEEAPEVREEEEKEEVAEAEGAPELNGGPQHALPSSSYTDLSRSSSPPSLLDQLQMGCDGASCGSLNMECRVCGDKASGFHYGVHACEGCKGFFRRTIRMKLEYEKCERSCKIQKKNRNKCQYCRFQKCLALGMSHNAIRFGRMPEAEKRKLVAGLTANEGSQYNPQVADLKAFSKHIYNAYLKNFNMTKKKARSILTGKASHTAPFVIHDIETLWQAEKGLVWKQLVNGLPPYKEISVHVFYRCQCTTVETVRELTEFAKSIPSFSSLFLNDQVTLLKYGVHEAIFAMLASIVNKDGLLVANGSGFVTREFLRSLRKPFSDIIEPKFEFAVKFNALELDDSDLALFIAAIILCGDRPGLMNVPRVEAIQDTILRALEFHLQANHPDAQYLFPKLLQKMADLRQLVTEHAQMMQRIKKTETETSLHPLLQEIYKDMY
Chain of Peroxisome proliferator-activated receptor gamma (Homo sapiens) (P37231 whole entry, looked up): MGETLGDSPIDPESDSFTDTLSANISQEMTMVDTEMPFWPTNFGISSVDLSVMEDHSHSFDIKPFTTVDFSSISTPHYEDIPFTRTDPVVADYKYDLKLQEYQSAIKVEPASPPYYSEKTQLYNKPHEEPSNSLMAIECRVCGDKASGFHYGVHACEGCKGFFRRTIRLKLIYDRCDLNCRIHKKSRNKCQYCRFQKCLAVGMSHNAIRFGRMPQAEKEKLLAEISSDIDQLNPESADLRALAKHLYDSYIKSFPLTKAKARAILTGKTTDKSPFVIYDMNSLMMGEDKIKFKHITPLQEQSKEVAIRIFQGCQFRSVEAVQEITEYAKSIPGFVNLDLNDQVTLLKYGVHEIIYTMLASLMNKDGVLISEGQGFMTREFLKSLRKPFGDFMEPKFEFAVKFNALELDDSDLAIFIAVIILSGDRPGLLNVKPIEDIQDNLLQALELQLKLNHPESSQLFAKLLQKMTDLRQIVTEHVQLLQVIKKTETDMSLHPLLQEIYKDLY
Chain of Bile acid receptor (Homo sapiens) (Q96RI1 whole entry, looked up): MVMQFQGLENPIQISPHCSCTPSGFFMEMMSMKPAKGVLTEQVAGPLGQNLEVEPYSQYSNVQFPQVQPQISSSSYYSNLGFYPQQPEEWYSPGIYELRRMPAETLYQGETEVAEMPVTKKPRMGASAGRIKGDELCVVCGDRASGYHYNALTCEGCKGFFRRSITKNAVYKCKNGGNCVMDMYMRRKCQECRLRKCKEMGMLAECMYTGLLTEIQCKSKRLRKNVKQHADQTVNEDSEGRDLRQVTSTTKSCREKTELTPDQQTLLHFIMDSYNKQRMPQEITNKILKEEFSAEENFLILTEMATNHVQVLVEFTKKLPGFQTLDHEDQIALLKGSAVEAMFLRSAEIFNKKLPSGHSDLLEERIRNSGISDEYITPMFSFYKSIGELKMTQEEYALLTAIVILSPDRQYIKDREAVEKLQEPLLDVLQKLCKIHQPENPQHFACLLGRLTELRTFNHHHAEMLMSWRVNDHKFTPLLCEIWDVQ
Chain of Vitamin D3 receptor (Homo sapiens) (P11473 whole entry, looked up): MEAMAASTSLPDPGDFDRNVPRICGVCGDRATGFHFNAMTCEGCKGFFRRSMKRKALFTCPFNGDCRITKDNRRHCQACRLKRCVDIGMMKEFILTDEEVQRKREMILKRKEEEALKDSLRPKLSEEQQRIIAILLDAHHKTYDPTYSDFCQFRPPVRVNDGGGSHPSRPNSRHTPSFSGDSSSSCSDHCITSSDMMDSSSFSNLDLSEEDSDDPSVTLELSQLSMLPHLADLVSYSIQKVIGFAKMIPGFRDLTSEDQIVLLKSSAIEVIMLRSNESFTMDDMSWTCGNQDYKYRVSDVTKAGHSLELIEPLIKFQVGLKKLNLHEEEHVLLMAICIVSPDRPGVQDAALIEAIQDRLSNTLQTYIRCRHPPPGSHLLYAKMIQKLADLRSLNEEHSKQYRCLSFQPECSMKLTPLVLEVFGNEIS
Chain of Aryl hydrocarbon receptor (Homo sapiens) (P35869 whole entry, looked up): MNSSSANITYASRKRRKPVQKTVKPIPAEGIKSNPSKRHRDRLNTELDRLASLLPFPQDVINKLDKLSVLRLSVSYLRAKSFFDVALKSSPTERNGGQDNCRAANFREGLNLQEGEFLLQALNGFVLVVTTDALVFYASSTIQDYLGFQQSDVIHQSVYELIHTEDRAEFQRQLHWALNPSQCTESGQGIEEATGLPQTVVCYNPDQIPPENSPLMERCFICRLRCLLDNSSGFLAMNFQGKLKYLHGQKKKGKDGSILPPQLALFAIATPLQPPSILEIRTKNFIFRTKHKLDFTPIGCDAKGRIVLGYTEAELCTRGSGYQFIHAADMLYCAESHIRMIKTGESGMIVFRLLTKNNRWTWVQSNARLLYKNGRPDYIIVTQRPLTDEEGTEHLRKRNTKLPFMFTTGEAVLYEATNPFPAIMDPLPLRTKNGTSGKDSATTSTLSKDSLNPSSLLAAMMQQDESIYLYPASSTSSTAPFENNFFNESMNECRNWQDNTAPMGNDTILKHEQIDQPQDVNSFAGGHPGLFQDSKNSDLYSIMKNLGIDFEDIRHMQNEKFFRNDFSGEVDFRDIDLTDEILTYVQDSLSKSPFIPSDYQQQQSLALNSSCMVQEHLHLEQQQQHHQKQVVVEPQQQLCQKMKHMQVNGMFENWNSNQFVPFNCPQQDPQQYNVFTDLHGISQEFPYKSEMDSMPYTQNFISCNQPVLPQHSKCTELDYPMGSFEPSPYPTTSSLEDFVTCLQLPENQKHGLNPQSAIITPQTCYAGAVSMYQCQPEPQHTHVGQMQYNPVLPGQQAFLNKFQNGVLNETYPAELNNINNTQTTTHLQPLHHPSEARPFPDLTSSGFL

Consider `ClC1(Cl)C2(Cl)C3(Cl)C4(Cl)C(Cl)(Cl)C5(Cl)C3(Cl)C1(Cl)C5(Cl)C24Cl` (stereo unspecified), for which the Potency entry in test [1], in [2], in test [3], in test [4], in test [5] and in test [6] was “inactive” throughout. Also, the Potency entry in test [7], in test [8], in test [9], in test [10], in test [11] and in test [12] was “inactive” in each case. For the same molecule, the Potency entry in [13] was “inactive”.
For `ClC1=C(Cl)[C@]2(Cl)[C@@H]3[C@H]4C[C@H]([C@@H]5O[C@H]45)[C@@H]3[C@@]1(Cl)C2(Cl)Cl`, the Potency result in test [1], in test [2], in test [3], in test [4], in [5] and in test [6] was “inactive” throughout. For the same molecule, the Potency result in [14] and in test [13] was “inactive” throughout. Besides, the Potency in [7] is 51.8 µM (active).
`CC(Cc1ccc2c(c1)OCO2)NO` (stereo unspecified): the Potency result in test [1], in test [2], in test [3], in test [15], in test [4] and in [5] was “inactive” throughout. Besides, the Potency result in test [6], in test [7], in test [8], in test [16], in test [9] and in test [10] was “inactive” each time. Also, the Potency entry in test [17], in [14], in [18], in [12] and in test [13] was “inactive” each time.
`COc1ccc2[nH]cc(CCN(C(C)C)C(C)C)c2c1`: the Potency result in [1], in [3], in [4], in test [5], in [6] and in test [7] was “inactive” in each case. Further, the Potency result in test [9], in test [10], in [12] and in [13] was “inactive” each time. In [2], the Potency was 22.2 µM (active).
With `CCC(C)Nc1c([N+](=O)[O-])cc(C(C)(C)C)cc1[N+](=O)[O-]` (stereo unspecified), the Potency result in test [1], in [2], in test [3], in test [15], in [4] and in [5] was “inactive” throughout. The Potency entry in [6], in test [8], in test [16], in test [9], in test [10] and in test [14] was “inactive” throughout. Further, the Potency result in test [11] and in [13] was “inactive” throughout.
Consider `N#CSCc1ccccc1`, for which the Potency entry in test [1], in test [2], in test [3], in test [4], in test [19] and in test [5] was “inactive” in each case. For the same molecule, the Potency result in test [6], in [7], in test [8], in test [16], in test [9] and in test [10] was “inactive” in each case. For the same molecule, the Potency result in [17], in test [14], in [18] and in test [13] was “inactive” in each case.
For `O=S(=O)(O)F`, the Potency result in test [1], in test [2], in [3], in test [15], in [19] and in [5] was “inactive” throughout. Besides, the Potency result in test [6], in [7], in [8], in test [16], in test [9] and in [10] was “inactive” each time. Also, the Potency entry in [18], in [11] and in test [13] was “inactive” in each case.
`CC1(C)[C@H](/C=C2\CCSC2=O)[C@@H]1C(=O)OCc1coc(Cc2ccccc2)c1`: the Potency result in [1], in [2], in [20], in test [4], in [6] and in test [8] was “inactive” throughout. Besides, the Potency entry in test [16], in test [9], in test [14] and in test [11] was “inactive” throughout.
As to `CC(=O)O.CC(=O)O.CC(=O)O.CC(=O)O.CC(=O)O.CC(=O)O.CC(=O)O.O.O.[Cr].[Cr].[Cr]`, the Potency result in test [1], in [2], in [4], in test [5], in test [6] and in test [8] was “inactive” in each case. For the same molecule, the Potency result in test [9], in [14] and in [11] was “inactive” throughout.
For `CCCCCON=O`, the Potency entry in [1], in [20], in [3], in test [15], in test [4] and in test [19] was “inactive” throughout. Besides, the Potency result in test [5], in [6], in test [7], in test [8], in [16] and in test [9] was “inactive” in each case. Further, the Potency result in [10], in test [14], in test [11], in test [12] and in test [13] was “inactive” throughout.
Take `CC(C)=CC1C(C(=O)OC(C#N)c2cccc(Oc3ccccc3)c2)C1(C)C` (stereo unspecified): the Potency entry in [1], in [20], in [3], in [15], in test [4] and in test [19] was “inactive” in each case. Further, the Potency entry in test [5], in [6], in [8], in [9], in [10] and in [17] was “inactive” in each case. Further, the Potency entry in test [14], in test [18] and in [11] was “inactive” in each case.
